# For some of these results: Measured potencies and affinities stand elsewhere.
# Tests used:
# Parameters in all cases: scale not given: direction of the effect not stated beside the values
# [1] = biological target: Protein translocase subunit SecA (Escherichia coli (strain K12)) (UniProt P10408); test: Assay to Identify E. coli SecA ATPase Inhibitors; assay type: functional; settings: 30 µM
# [2] = biological target: T1, Ubiquitin-activating enzyme e1, putative (Leishmania donovani (strain BPK282A1)) (UniProt E9BSI1); test: Leishmania donovani Ubiquitin Activating Enzyme (LdE1); assay type: functional; settings: 30 µM
# T1 sequence (whole entry): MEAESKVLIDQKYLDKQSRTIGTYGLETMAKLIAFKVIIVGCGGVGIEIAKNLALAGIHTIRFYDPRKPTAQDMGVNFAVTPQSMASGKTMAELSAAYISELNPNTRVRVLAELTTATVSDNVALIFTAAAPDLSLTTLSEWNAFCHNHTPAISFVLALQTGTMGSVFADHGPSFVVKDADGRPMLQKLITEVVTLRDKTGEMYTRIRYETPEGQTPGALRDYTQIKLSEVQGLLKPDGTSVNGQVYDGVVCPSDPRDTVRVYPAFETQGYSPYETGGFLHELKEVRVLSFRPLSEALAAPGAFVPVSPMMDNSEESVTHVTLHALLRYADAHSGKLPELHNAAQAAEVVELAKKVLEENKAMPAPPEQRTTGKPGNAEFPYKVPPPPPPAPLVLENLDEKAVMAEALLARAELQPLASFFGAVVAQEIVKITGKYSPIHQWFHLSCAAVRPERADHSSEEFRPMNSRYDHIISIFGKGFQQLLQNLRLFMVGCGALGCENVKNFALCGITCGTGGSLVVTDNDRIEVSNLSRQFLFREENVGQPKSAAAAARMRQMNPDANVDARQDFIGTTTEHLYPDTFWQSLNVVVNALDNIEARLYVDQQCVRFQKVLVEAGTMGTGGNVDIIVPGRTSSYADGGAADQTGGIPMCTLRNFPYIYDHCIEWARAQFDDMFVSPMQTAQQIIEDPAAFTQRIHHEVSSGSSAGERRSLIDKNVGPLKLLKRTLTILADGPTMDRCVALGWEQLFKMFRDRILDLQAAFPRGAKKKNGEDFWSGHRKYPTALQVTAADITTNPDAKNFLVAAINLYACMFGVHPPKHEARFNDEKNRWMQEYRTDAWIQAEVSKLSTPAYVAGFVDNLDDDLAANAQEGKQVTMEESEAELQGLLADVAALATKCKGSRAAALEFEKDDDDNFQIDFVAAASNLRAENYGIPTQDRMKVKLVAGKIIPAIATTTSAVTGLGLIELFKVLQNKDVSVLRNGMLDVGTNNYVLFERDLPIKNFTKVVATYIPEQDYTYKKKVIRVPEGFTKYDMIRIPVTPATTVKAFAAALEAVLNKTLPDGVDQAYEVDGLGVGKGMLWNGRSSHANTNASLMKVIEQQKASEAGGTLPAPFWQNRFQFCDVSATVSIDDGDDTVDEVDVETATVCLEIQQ
# [3] = biological target: AMP-activated protein kinase, AMPK (Homo sapiens) (UniProt P54646+O43741+P54619+Q9UGJ0+Q9Y478+Q13131+Q9UGI9); test: AMP-dependent Kinase enzyme assay. An in vitro enzyme assay that detects ADP turnover that is directly proportional to AMPK activity. This uses naive AMPK that is activated during the assay with MK-8722; assay type: functional; settings: 30 µM
# [4] = biological target: Sialic acid-binding Ig-like lectin 9 (Homo sapiens) (UniProt Q9Y336); test: Hs-Siglec9 ALPHAscreen SOP 20170721; settings: 10 µM
# [5] = system: Trypanosoma cruzi; test: Trypanosoma cruzi phosphomannomutase and mannose-1-phosphate guanylyltransferase assay; assay type: functional; settings: 10 µM
# [6] = biological target: T2, Arginase-2, mitochondrial (Homo sapiens) (UniProt P78540); test: in vitro enzyme assay to detect the production of urea directly proportional to the activity of Arginase II; assay type: functional; settings: 33.3 µM; further: in the data most compounds retested in dose-response had high values
# T2 sequence (whole entry): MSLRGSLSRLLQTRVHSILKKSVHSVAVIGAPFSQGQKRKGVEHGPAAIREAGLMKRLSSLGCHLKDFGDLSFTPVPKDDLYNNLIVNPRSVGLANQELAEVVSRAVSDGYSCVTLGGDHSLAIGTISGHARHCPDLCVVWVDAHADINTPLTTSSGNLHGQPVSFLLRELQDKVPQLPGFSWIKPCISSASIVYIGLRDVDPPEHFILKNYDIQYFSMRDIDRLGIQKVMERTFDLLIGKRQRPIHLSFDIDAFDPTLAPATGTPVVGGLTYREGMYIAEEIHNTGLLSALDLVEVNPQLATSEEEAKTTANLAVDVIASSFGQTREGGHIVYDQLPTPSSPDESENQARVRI
# [7] = biological target: T3, Proteasome subunit beta (Trypanosoma cruzi) (UniProt O96673); test: Trypanosoma cruzi proteasome chymotrypsin-like activity (TcProtChymo) assay.; further: in the data most compounds retested in dose-response had high values; assay type: functional; settings: 9.37 µM
# T3 sequence (whole entry): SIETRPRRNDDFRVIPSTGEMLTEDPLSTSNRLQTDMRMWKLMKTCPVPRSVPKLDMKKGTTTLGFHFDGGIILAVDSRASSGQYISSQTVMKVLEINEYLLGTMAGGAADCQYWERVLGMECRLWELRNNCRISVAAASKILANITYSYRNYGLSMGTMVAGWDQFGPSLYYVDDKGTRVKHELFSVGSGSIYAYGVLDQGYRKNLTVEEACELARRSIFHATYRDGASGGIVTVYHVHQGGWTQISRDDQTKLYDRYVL
# [8] = species: Homo sapiens; test: To identify inhibition of the IFN signalling (Jak-Stat) pathway via expression of an eGFP reporter gene under the control of an IFN-stimulated response element (ISRE) containing MxA promoter.; assay type: functional; settings: 30 µM
# [9] = biological target: T4, Tyrosyl-tRNA synthetase, putative (Trypanosoma cruzi (strain CL Brener)) (UniProt Q4DSP6); test: Trypanosoma cruzi tyrosyl tRNA synthetase (TcYRS) _High Tyrosine SOP; assay type: functional; settings: 30 µM; further: in the data most compounds retested in dose-response had high values
# T4 sequence (whole entry): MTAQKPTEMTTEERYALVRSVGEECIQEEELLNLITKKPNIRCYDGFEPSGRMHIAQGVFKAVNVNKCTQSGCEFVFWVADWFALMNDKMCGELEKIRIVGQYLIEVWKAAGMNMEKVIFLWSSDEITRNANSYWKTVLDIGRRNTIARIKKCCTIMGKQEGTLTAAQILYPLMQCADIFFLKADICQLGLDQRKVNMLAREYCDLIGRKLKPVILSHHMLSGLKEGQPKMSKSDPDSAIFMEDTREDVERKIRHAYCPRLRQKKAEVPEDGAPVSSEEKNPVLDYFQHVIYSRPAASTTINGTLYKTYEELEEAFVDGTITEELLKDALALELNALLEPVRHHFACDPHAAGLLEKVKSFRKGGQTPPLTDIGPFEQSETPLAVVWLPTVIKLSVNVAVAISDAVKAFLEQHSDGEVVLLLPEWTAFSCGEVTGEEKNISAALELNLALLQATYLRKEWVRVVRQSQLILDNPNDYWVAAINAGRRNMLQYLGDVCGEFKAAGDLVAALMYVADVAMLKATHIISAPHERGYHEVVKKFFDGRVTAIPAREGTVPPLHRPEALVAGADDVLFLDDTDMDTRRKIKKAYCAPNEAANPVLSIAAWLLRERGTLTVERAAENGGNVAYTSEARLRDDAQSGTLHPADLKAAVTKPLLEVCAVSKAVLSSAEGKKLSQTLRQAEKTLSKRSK
# [10] = biological target: T4, Tyrosyl-tRNA synthetase, putative (Trypanosoma cruzi (strain CL Brener)); test: Trypanosoma cruzi tyrosyl tRNA synthetase (TcYRS) SOP; assay type: functional; settings: 30 µM
# [11] = biological target: Chromo domain-containing protein 1 (Saccharomyces cerevisiae (strain ATCC 204508 / S288c) (Baker's yeast)) (UniProt P32657); test: ScCHD-1 Enzyme Inhibition Assay; assay type: functional; settings: 30 µM; further: in the data most compounds retested in dose-response had high values
# Chain of Chromo domain-containing protein 1 (Saccharomyces cerevisiae (strain ATCC 204508 / S288c) (Baker's yeast)) (P32657 whole entry, the tested form may be a part): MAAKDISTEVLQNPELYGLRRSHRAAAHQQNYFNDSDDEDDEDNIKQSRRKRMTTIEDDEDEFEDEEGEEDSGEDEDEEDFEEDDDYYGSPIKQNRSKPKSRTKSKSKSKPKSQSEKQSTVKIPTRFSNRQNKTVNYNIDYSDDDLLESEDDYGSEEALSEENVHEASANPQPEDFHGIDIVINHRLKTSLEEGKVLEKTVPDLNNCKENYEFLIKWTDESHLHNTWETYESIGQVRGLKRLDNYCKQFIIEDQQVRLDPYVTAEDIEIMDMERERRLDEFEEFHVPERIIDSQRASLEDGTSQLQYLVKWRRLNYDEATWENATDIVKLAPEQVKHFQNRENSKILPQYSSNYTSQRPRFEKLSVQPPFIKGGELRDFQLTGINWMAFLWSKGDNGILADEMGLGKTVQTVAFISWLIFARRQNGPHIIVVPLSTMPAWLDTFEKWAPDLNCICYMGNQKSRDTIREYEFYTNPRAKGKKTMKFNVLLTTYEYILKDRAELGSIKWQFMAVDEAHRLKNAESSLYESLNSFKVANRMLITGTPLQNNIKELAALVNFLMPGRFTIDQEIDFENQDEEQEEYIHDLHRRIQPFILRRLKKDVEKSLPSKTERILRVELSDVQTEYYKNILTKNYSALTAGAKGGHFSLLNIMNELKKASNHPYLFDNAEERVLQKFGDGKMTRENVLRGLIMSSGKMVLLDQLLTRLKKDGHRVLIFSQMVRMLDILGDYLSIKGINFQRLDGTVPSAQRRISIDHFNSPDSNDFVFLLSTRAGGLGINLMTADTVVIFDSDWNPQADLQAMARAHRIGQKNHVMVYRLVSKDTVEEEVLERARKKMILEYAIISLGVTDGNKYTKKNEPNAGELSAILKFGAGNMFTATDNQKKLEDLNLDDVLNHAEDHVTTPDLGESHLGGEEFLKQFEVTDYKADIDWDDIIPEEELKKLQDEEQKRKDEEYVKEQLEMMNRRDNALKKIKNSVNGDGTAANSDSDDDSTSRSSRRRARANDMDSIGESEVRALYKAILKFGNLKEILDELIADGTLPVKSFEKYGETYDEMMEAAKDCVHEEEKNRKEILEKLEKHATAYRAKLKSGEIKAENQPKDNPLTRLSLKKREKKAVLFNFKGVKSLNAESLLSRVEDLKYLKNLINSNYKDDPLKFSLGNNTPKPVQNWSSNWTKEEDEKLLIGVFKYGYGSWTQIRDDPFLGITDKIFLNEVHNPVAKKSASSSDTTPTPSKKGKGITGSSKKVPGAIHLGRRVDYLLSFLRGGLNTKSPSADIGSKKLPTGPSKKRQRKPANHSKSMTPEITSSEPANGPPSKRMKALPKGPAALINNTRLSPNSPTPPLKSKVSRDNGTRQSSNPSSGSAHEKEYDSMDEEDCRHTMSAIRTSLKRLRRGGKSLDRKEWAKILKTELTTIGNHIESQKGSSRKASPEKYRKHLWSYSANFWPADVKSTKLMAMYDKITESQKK
# Chain of Sialic acid-binding Ig-like lectin 9 (Homo sapiens) (Q9Y336 whole entry): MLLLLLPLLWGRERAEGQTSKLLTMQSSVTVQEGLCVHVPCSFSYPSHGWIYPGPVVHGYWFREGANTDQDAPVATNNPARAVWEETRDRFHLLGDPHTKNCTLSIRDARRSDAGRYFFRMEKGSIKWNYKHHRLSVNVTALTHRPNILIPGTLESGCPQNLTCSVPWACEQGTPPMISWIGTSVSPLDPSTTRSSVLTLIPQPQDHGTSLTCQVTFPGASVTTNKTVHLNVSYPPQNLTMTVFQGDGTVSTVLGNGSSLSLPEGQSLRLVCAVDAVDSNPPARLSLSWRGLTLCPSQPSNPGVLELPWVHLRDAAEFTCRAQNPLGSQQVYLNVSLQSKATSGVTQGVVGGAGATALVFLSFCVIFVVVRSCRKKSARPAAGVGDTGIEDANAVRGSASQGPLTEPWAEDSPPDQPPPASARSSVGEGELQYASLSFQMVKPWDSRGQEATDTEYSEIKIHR
# Chain of Protein translocase subunit SecA (Escherichia coli (strain K12)) (P10408 whole entry): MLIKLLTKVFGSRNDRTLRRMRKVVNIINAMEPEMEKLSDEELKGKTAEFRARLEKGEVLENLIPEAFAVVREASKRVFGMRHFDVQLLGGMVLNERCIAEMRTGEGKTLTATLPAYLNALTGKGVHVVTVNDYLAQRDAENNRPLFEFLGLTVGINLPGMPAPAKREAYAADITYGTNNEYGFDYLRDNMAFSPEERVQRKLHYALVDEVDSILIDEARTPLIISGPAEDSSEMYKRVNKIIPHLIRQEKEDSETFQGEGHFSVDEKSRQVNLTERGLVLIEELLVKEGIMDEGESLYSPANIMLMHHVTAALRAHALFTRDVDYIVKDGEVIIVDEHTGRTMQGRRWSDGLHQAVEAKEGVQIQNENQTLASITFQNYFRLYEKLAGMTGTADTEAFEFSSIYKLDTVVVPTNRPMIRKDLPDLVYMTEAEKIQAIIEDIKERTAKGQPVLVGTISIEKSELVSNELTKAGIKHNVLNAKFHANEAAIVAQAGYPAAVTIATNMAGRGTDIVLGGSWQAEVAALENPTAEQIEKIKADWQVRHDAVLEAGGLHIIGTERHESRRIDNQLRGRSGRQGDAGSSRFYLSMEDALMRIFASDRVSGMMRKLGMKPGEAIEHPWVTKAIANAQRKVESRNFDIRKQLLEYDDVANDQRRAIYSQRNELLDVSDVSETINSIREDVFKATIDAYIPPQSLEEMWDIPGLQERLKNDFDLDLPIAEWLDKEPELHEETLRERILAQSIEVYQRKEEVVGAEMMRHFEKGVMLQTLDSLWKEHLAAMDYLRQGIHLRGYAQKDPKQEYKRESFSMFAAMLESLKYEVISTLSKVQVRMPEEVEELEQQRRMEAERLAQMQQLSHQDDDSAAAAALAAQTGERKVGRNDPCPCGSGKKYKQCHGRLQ
Compound,Percent Effect [1] [%],Percent Effect [2] [%],Percent Effect [3] [%],Percent Effect [4] [%],Percent Effect [5] [%],Percent Effect [6] [%],Percent Effect [7] [%],Percent Effect [8] [%],Percent Effect [9] [%],Percent Effect [10] [%],Percent Effect [11] [%]
CN1CC(=O)N(c2cccc(F)c2)CC12CCN(Cc1cccnc1)C2 (stereo unspecified),1.08,7.79,4.97,4.25,-2.46,12.3,12.9,7.53,3.17,11.5,-1.97
CC(C)(C)c1nnc(CN2CCCC2c2noc(C3CC3)n2)o1 (stereo unspecified),0.285,8.11,0.0576,-0.506,2.32,-0.554,8.08,-8.49,10.9,28.1,-6.45
Cc1nnc(Nc2cccc(C3CCN(CCO)CC3)n2)s1,-1.13,13.3,4.79,-2.96,1.38,1.63,4.85,11.5,6.38,14.1,-3.37
Cc1nccn1CC1CCCN1S(=O)(=O)Cc1ccccc1 (stereo unspecified),-4.51,5.06,2.14,4.66,3.49,1.9,-0.573,-9.27,2.46,3.8,-0.456
N#CCSCCCN1CCN(C(=O)c2ccc(Cl)cc2)CC1,-6.76,-8.22,6.65,-5.18,-3.37,-25.9,-2.83,4.5,-2.08,-3.7,7.74
Nc1nccc(NCc2cc3n(n2)CCCN(C2CCCCC2)C3)n1,-1.87,13.7,-1.77,1.73,-0.198,-1.2,24.4,2.07,9.38,23.5,-4.35
CCc1nc(CNC(=O)Nc2ccc(C(=O)NC)cc2C)cs1,-5.84,16,-2.78,18.6,8.28,6.25,4.88,11.9,4.92,11.1,-7.82
CCc1ncncc1C(=O)NCCN1CCC(C)CC1,-1.34,-4.17,-7.77,0.13,5.54,-2.21,4.21,-30.7,1.05,0,-2.04
CCc1nc(CN2CCCC(N(C)Cc3cnc(C)s3)C2)no1 (stereo unspecified),-0.97,-5.48,-1.7,3.08,0.979,0.455,18.8,-15.8,2.15,0,-0.829
COc1cccc(C(=O)N2CCCC(C(=O)CCc3ccccc3)C2)c1 (stereo unspecified),-1.46,11,17.6,10.9,1.96,4.54,20.1,23.4,1.07,7.5,-8.9
Fc1ccc(-c2nnc(CN3CCOC(Cn4cncn4)C3)o2)cc1 (stereo unspecified),-6.46,0,1.39,-4.51,-2.62,3.56,-2.37,19.6,0.971,-14.6,-2.35
